According to PubChem BioAssay (EPA / NIEHS):
Records with an inconclusive call do not appear. Active and inactive are the calls of the source. Rule for the calls, unless noted: active = hit-call score of the fitted dose curve at least 0.9, where 1 is the maximum; inactive = score below 0.9.

Legend:
[1] = target: Glucocorticoid receptor (Homo sapiens) (UniProt P04150); assay: ATG_GR_TRANS: Attagene TRANS-FACTORIAL HepG2 Assay for human Glucocorticoid Receptor (GR) (AID 2282978; active = hit-call score of the fitted dose curve at least 0.9, where 1 is the maximum;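 note: activators score as hits since higher reporter transcript over DMSO is fitted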); conditions: HepG2 Attagene TRANS GR reporter, mRNA transcription
Summary of the method: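 Exogenous NR-GAL4 fusion activity was assessed through induced GAL4-UAS reporter transcripts in transfected human HepG2 cells, quantified after 24 h by RT-PCR and fluorescent capillary electrophoresis with DMSO as baseline.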

[2] = target: Bile acid receptor (Homo sapiens) (UniProt Q96RI1); assay: ATG_FXR_TRANS: Attagene TRANS-FACTORIAL HepG2 Assay for Farnesoid X Receptor (FXR) (AID 2282979; active = hit-call score of the fitted dose curve at least 0.9, where 1 is the maximum;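 note: hits raise reporter mRNA above DMSO so AC50 marks FXR activation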); conditions: HepG2 Attagene TRANS FXR-GAL4 reporter transcription
Summary of the method: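 HepG2 cells were transiently transfected with GAL4-UAS reporters driven by chimeric NR-Gal4 proteins and dosed for 24 h. Reporter mRNA was quantified by RT-PCR, fluorescent labelling, HpaI digestion and capillary electrophoresis, with gain of signal scored versus DMSO.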

[3] = target: Oxysterols receptor LXR-beta (Homo sapiens) (UniProt P55055); assay: ATG_LXRb_TRANS: Attagene TRANS-FACTORIAL HepG2 Assay for human Liver X Receptor beta (LXRb) (AID 2282981; active = hit-call score of the fitted dose curve at least 0.9, where 1 is the maximum); conditions: HepG2 Attagene TRANS GAL4-LXRb reporter, mRNA
Summary of the method: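 After 24 h of chemical treatment, transfected HepG2 cells yield total RNA; reporter cDNA is PCR-amplified, FAM-labelled, HpaI-cut and run on capillary electrophoresis. Signal reflects chimeric LXRb-Gal4 activity on GAL4-UAS reporters.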

[4] = target: Hepatocyte nuclear factor 4-alpha (Homo sapiens) (UniProt P41235); assay: ATG_HNF4a_TRANS: Attagene TRANS-FACTORIAL HepG2 Assay for human Hepatocyte Nuclear Factor 4 alpha (HNF4a) (AID 2282982; active = hit-call score of the fitted dose curve at least 0.9, where 1 is the maximum); conditions: HepG2 HNF4a transactivation reporter, mRNA readout
Summary of the method: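 Multiplexed reporter assay: transfected HepG2, 24 h exposure, total RNA → oligo(dT) RT → PCR → 6-FAM extension → HpaI digest → CE fluorescence. DMSO = negative control.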

[5] = ATG_M_32_TRANS: Attagene TRANS-FACTORIAL HepG2 Assay for M32 Transcription Factor (Internal Marker) (AID 2282984; active = hit-call score of the fitted dose curve at least 0.9, where 1 is the maximum;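 note: transcript level of a background control reporter unit measured by RT-PCR and capillary electrophoresis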); conditions: HepG2 Attagene TRANS M32 internal marker reporter
Summary of the method: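 Cell-based TRANS-format assay in HepG2: exogenous chimeric GAL4 reporter units transiently expressed, compounds applied 24 h. Reporter mRNA detected by RT-PCR plus capillary electrophoresis; this readout is an internal background marker.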

[6] = target: Nuclear receptor subfamily 4 group A member 2 (Homo sapiens) (UniProt P43354); assay: ATG_NURR1_TRANS: Attagene TRANS-FACTORIAL HepG2 Assay for human Nuclear Receptor Related Protein 1 (NURR1) (AID 2282985; active = hit-call score of the fitted dose curve at least 0.9, where 1 is the maximum); conditions: HepG2 Attagene TRANS reporter, mRNA readout
Summary of the method: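 Measures transcriptional activation by an exogenous NR-Gal4 chimera in transfected HepG2 liver cells. After 24 h, reporter RNA is reverse-transcribed, amplified and resolved by capillary electrophoresis; DMSO defines baseline.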

[7] = target: Transcriptional activator Myb (Homo sapiens) (UniProt P10242); assay: ATG_Myb_CIS: Attagene CIS-FACTORIAL HepG2 Assay for human Myeloblastosis (Myb) Proto-Oncogene Transcription Factor (AID 2282986); conditions: HepG2 Attagene CIS-FACTORIAL Myb reporter transcription; actives raise or lower the signal
Summary of the method: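 In this HepG2 transient-transfection format, cis-regulated reporter mRNA is quantified 24 h post-dosing by RT-PCR with capillary electrophoresis, fitted bidirectionally to DMSO baseline.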

[8] = target: Nuclear respiratory factor 1 (Homo sapiens) (UniProt Q16656); assay: ATG_NRF1_CIS: Attagene CIS-FACTORIAL HepG2 Assay for human Nuclear Respiratory Factor 1 (NRF1) Orphan Gene (AID 2282987); conditions: HepG2 NRF1 cis-element reporter, Attagene multiplex; actives raise or lower the signal
Summary of the method: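 Using DMSO as baseline, gain- or loss-of-signal was fitted for reporter mRNA levels in HepG2 cells transiently transfected with cis-regulated reporter units. Samples were taken 24 h after dosing and read by RT-PCR with capillary electrophoresis.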

[9] = ATG_NFI_CIS: Attagene CIS-FACTORIAL HepG2 Assay for human Nuclear Factor I (NFI) (AID 2282989); conditions: HepG2 cis-regulatory reporter, NFI response element transcription; actives raise or lower the signal
Summary of the method: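 Transient MRTU transfection of HepG2 → 24 h chemical dosing → total RNA, oligo(dT) RT → PCR, 6-FAM primer extension, HpaI cut → capillary electrophoresis. Endpoint fitted bidirectionally relative to DMSO.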

[10] = ATG_NRF2_ARE_CIS: Attagene CIS-FACTORIAL HepG2 Assay for human Nuclear Factor Erythroid 2 Related Factor 2 (NFR2) response to Antioxidant Response Elements (ARE) (AID 2282992); conditions: HepG2 Attagene ARE/NRF2 reporter, transcription factor activity; actives raise or lower the signal;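 for AC50: reporter mRNA level measured by RT-PCR and capillary electrophoresis fluorescence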
Summary of the method: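 Readout: reporter mRNA quantified by RT-PCR plus FAM-labelled primer extension, HpaI digestion and capillary electrophoresis, 24 h after dosing transfected HepG2 cells. Gain or loss of signal is fitted bidirectionally against DMSO baseline.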

[11] = ATG_Oct_MLP_CIS: Attagene CIS-FACTORIAL HepG2 Assay for human Octamer-Binding Transcription Factor (Oct) (AID 2282993); conditions: HepG2 Attagene cis-factorial Oct reporter, mRNA; actives raise or lower the signal
Summary of the method: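 Transient MRTU transfection of HepG2 → 24 h compound treatment → RNA isolation, reverse transcription, PCR → 6-FAM primer extension, HpaI digest → capillary electrophoresis. Activity fitted both directions against DMSO.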

[12] = target: Myc proto-oncogene protein (Homo sapiens) (UniProt P01106); assay: ATG_Myc_CIS: Attagene CIS-FACTORIAL HepG2 Assay for human Myelocytomatosis (Myc) Proto-Oncogene Transcription Factor (AID 2282990); conditions: HepG2, Attagene cis-reporter transcription factor activity; actives raise or lower the signal
Summary of the method: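 HepG2, transient MRTU transfection (cis promoters, endogenous TFs); 24 h dosing; TriZol RNA → oligo(dT) RT → PCR → 6-FAM primer extension → HpaI cut → CE. Bidirectional fit vs DMSO.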

[13] = ATG_NF_kB_CIS: Attagene CIS-FACTORIAL HepG2 Assay for human Nuclear Factor Kappa B (NF-kB) (AID 2282991); conditions: HepG2 Attagene cis-factorial NF-kB reporter mRNA; actives raise or lower the signal
Summary of the method: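 Endpoint from a 52-component multiplexed HepG2 reporter panel: cis-regulated transcription units transiently transfected, 24 h dosing, reporter mRNA quantified by RT-PCR and capillary electrophoresis, scored as increase or decrease against DMSO.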

[14] = target: Cellular tumor antigen p53 (Homo sapiens) (UniProt P04637); assay: ATG_p53_CIS: Attagene CIS-FACTORIAL HepG2 Assay for human p53 Transcription Factor (AID 2282994); conditions: HepG2 p53 cis-element reporter, Attagene mRNA; actives raise or lower the signal
Summary of the method: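 Read-out: reporter mRNA by RT-PCR plus capillary electrophoresis with fluorescence detection. Human HepG2 liver cells carried transfected multi-reporter cis-element constructs, dosed 24 h. Gain or loss of signal fitted bidirectionally against DMSO control.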

[15] = target: Oxysterols receptor LXR-alpha (Homo sapiens) (UniProt Q13133); assay: ATG_LXRa_TRANS: Attagene TRANS-FACTORIAL HepG2 Assay for human Liver X Receptor alpha (LXRa) (AID 2282980; active = hit-call score of the fitted dose curve at least 0.9, where 1 is the maximum); conditions: HepG2 Attagene TRANS reporter, LXRa transactivation
Summary of the method: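 HepG2 cells transiently transfected with GAL4-UAS reporter units for chimeric NR-Gal4 proteins, exposed to chemicals for 24 h. Reporter mRNA quantified by RT-PCR and capillary electrophoresis; gain of signal fitted relative to DMSO.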

[16] = ATG_M_06_TRANS: Attagene TRANS-FACTORIAL HepG2 Assay for M06 Transcription Factor (Internal Marker) (AID 2282983; active = hit-call score of the fitted dose curve at least 0.9, where 1 is the maximum;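 note: reporter transcript level by RT-PCR then capillary electrophoresis fluorescence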); conditions: HepG2 Attagene TRANS M06 internal marker reporter
Summary of the method: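 mRNA levels of a reporter transcript, quantified as FAM fluorescence on capillary electrophoresis, served as readout. HepG2 cells expressing exogenous GAL4-chimera reporter constructs were exposed for 24 h. Gain of signal over DMSO was evaluated.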

[17] = BSK_3C_TissueFactor: BioMAP Diversity Plus: 3C Assay for Tissue Factor Biomarker Activity (AID 2282997); conditions: BioMAP 3C HUVEC, tissue factor biomarker readout; actives raise or lower the signal
Summary of the method: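 Tissue Factor measured by ELISA, 24 h after treatment of primary HUVEC in the BioMAP 3C setting.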

[18] = BSK_3C_uPAR: BioMAP Diversity Plus: 3C Assay for Urokinase-type plasminogen activator receptor (uPAR) Biomarker Activity (AID 2282998); conditions: BioMAP 3C HUVEC, uPAR biomarker ELISA; actives raise or lower the signal
Summary of the method: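 ELISA readout of uPAR on human vascular endothelium (umbilical vein primary cells), taken 24 h after chemical dosing. Increases and decreases are both fitted relative to DMSO vehicle.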

[19] = BSK_3C_VCAM1: BioMAP Diversity Plus: 3C Assay for Vascular cell adhesion molecule 1 (VCAM1) Biomarker Activity (AID 2282999); conditions: BioMAP 3C HUVEC, VCAM1 ELISA, cytokine-stimulated; actives raise or lower the signal
Summary of the method: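 Activity fitted in both directions relative to DMSO, with ELISA measurement of the surface marker on primary HUVEC (3C) at 24 h post-treatment; parallel SRB staining (0.1% SRB, TCA-fixed, 560 nm) flagged overt cytotoxicity.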

[20] = BSK_4H_Eotaxin3: BioMAP Diversity Plus: 4H Assay for Eotaxin 3 Biomarker Activity (AID 2283000); conditions: primary human endothelial cells (HUVEC); actives raise or lower the signal;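 for outcome: CCL26 protein level quantified by ELISA in parallel with SRB cytotoxicity check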
Summary of the method: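 Eotaxin-3 (CCL26) levels were measured by ELISA in HUVEC primary cultures 24 h post-dosing. Gain or loss of signal was fitted in both directions, with DMSO serving as baseline and negative control.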

Nuclear receptor subfamily 4 group A member 2 (Homo sapiens), sequence (P43354 whole entry, looked up, the tested form may be a part): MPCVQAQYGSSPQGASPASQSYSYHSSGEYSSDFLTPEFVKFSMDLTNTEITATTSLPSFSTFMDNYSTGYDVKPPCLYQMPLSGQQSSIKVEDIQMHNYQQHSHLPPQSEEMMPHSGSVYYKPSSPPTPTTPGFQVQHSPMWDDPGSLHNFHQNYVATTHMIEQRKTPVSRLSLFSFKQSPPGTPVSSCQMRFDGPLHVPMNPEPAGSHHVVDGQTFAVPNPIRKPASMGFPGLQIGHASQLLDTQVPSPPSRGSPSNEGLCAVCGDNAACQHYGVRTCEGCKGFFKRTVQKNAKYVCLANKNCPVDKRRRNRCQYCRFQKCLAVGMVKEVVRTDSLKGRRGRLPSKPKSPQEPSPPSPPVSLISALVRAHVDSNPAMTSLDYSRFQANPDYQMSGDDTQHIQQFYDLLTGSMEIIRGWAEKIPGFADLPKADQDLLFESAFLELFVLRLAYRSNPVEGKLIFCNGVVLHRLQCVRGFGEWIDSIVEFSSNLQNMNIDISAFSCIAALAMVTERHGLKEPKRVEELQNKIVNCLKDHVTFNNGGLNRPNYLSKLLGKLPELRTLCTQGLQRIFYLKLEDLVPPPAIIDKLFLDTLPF
Myc proto-oncogene protein (Homo sapiens), sequence (P01106 whole entry, looked up): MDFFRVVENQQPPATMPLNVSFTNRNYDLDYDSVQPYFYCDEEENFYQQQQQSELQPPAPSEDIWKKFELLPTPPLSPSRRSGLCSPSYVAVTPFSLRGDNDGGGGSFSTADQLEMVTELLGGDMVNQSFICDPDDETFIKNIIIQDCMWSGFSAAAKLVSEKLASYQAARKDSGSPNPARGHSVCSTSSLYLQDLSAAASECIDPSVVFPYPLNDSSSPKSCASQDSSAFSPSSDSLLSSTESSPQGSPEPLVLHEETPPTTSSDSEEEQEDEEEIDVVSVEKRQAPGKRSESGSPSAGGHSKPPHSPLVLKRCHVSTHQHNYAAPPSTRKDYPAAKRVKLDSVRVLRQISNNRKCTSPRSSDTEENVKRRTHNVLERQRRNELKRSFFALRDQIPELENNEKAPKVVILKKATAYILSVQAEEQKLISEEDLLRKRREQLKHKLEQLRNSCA
Bile acid receptor (Homo sapiens), sequence (Q96RI1 whole entry, looked up, the tested form may be a part): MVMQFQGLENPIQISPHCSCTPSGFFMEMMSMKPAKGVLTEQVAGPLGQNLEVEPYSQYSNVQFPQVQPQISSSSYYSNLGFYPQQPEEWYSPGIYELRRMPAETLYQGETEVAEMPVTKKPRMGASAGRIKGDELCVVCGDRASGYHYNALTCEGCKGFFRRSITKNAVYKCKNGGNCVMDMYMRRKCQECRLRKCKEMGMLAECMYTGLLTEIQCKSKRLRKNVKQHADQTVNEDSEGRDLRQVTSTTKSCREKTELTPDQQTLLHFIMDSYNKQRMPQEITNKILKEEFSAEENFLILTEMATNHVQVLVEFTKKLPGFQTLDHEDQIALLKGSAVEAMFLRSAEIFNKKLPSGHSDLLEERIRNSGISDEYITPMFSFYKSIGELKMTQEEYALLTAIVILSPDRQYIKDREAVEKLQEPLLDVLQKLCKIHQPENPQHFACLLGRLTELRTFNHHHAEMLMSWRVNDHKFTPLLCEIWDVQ
Hepatocyte nuclear factor 4-alpha (Homo sapiens), sequence (P41235 whole entry, looked up): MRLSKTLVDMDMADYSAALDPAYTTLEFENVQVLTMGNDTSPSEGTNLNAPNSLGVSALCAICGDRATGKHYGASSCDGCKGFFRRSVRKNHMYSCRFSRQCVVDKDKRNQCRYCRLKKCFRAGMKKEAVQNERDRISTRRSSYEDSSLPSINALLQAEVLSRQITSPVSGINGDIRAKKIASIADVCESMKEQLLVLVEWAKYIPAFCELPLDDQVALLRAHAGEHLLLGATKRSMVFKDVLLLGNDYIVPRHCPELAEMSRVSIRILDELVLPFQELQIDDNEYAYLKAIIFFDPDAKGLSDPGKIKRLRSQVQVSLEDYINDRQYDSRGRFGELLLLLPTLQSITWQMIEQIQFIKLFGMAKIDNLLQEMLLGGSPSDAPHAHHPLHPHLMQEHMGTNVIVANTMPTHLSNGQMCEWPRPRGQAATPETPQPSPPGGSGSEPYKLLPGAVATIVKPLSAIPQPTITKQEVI
Glucocorticoid receptor (Homo sapiens), sequence (P04150 whole entry, looked up, the tested form may be a part): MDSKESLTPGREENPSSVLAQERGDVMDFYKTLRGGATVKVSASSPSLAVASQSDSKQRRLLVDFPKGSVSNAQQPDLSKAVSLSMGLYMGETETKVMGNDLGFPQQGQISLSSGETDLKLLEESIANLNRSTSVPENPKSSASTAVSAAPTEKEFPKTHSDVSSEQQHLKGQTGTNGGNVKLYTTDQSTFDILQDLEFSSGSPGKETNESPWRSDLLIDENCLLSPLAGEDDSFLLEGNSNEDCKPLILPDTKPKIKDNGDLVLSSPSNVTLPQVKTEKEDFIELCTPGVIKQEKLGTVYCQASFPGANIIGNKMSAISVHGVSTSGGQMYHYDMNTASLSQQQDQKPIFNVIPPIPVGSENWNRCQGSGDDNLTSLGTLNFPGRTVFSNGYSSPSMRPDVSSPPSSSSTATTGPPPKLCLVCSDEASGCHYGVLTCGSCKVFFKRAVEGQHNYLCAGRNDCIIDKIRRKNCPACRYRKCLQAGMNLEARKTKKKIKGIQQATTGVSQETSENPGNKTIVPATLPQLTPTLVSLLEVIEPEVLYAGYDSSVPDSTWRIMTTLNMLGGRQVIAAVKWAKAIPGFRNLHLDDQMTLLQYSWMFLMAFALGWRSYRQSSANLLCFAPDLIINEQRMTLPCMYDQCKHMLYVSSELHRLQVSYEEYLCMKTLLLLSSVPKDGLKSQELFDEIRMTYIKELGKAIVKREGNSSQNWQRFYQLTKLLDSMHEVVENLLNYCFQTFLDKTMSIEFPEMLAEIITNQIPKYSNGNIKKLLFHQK
Nuclear respiratory factor 1 (Homo sapiens), sequence (Q16656 whole entry, looked up): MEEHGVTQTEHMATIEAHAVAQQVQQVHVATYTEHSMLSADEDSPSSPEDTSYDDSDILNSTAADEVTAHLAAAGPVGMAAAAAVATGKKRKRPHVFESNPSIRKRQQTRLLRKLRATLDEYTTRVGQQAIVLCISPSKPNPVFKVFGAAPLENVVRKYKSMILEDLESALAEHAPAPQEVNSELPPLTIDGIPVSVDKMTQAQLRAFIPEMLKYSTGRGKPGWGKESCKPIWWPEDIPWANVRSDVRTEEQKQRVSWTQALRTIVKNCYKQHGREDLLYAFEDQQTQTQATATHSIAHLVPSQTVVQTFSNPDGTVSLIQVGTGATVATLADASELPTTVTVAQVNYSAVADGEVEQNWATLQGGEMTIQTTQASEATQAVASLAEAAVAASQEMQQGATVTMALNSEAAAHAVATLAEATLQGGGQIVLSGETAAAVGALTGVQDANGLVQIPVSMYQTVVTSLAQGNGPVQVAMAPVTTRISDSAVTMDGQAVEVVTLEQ
Transcriptional activator Myb (Homo sapiens), sequence (P10242 whole entry, looked up): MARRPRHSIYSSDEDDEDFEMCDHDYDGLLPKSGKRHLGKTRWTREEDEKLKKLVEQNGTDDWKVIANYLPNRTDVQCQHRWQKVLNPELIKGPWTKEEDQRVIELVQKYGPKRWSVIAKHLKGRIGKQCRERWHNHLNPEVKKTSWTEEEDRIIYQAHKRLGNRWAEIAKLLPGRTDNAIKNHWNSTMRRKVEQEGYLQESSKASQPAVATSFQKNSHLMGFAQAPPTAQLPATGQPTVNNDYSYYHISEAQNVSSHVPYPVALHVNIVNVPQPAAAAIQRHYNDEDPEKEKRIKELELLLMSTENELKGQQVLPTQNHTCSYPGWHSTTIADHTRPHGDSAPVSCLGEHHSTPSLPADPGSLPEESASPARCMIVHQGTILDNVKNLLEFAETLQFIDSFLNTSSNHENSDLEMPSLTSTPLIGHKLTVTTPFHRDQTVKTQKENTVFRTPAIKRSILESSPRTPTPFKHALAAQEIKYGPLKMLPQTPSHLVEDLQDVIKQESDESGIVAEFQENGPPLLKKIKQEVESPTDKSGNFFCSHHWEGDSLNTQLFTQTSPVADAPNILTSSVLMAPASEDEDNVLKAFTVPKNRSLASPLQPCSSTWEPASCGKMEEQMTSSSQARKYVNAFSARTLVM
Oxysterols receptor LXR-beta (Homo sapiens), sequence (P55055 whole entry, looked up, the tested form may be a part): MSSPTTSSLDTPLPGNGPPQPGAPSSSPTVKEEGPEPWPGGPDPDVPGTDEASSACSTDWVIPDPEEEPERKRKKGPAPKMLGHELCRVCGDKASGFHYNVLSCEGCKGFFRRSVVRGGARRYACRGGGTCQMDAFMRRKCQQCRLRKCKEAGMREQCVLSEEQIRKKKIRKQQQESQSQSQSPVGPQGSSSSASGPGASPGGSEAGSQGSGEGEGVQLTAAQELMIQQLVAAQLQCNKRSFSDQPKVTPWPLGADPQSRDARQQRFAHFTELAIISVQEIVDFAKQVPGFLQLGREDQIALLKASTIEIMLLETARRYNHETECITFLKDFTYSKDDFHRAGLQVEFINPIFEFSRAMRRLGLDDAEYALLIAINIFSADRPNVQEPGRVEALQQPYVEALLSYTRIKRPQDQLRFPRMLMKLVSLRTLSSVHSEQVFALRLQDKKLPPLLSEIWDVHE
Cellular tumor antigen p53 (Homo sapiens), sequence (P04637 whole entry, looked up): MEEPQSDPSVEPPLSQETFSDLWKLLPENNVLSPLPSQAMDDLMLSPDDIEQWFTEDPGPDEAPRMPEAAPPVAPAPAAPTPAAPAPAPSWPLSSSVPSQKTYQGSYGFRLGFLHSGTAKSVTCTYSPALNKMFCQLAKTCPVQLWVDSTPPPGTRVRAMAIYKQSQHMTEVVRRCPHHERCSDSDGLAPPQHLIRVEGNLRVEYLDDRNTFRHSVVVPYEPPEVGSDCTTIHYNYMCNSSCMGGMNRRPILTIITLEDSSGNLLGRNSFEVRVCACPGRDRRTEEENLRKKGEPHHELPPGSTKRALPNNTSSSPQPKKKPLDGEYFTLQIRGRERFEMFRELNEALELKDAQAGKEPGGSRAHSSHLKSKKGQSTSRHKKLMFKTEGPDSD

Nc1ccc2cc(S(=O)(=O)O)cc(O)c2c1N=Nc1ccccc1C(F)(F)F
outcome [1]: inactive | outcome [2]: inactive | outcome [3]: inactive | outcome [4]: inactive | outcome [5]: inactive | outcome [6]: inactive | outcome [7]: inactive | outcome [8]: inactive | outcome [9]: inactive | outcome [10]: inactive | outcome [11]: inactive

C[C@H]1C[C@@H](O)CC(C)(C)C1
outcome [1]: inactive | outcome [2]: inactive | outcome [3]: inactive | outcome [4]: inactive | outcome [5]: inactive | outcome [6]: inactive | outcome [7]: inactive | outcome [8]: inactive | outcome [9]: inactive | outcome [12]: inactive | outcome [13]: inactive | outcome [10]: inactive | outcome [11]: inactive | outcome [14]: inactive

NCCNc1cccc2ccccc12
outcome [1]: inactive | outcome [15]: inactive | outcome [3]: inactive | outcome [4]: inactive | outcome [16]: inactive | outcome [5]: inactive | outcome [6]: inactive | outcome [7]: inactive | outcome [8]: inactive | AC50 [9]: 178 µM (active) | AC50 [12]: 168 µM (active) | outcome [13]: inactive | outcome [10]: inactive | AC50 [11]: 176 µM (active) | AC50 [14]: 50.9 µM (active)

Nc1ccc(N)c2c1C(=O)c1ccccc1C2=O
outcome [1]: inactive | outcome [2]: inactive | outcome [4]: inactive | outcome [5]: inactive | outcome [6]: inactive | outcome [7]: inactive | outcome [8]: inactive | outcome [9]: inactive | outcome [12]: inactive | AC50 [10]: 5.63 µM (active) | AC50 [11]: 3.47 µM (active) | outcome [14]: inactive

ClC(c1ccccc1)(c1ccccc1)c1ccccc1
outcome [1]: inactive | outcome [2]: inactive | outcome [16]: inactive | outcome [6]: inactive | outcome [7]: inactive | outcome [8]: inactive | outcome [9]: inactive | outcome [12]: inactive | outcome [13]: inactive | outcome [10]: inactive | outcome [14]: inactive

COc1cc(C(C)C)ccc1C
outcome [1]: inactive | outcome [2]: inactive | outcome [16]: inactive | outcome [7]: inactive | outcome [8]: inactive | outcome [9]: inactive | outcome [12]: inactive | outcome [13]: inactive | outcome [10]: inactive | outcome [11]: inactive | outcome [14]: inactive

CCCCCCCCCCCCCC(=O)OCC(O)CO (centres undefined)
outcome [1]: inactive | outcome [2]: inactive | outcome [3]: inactive | outcome [4]: inactive | outcome [16]: inactive | outcome [5]: inactive | outcome [7]: inactive | outcome [8]: inactive | outcome [9]: inactive | outcome [12]: inactive | outcome [13]: inactive | AC50 [10]: 112 µM (active) | outcome [11]: inactive | outcome [14]: inactive

CC(C)(C)CC(C)(C)c1ccc(OCCOCC[N+](C)(C)Cc2ccccc2)cc1
outcome [1]: inactive | outcome [2]: inactive | outcome [4]: inactive | outcome [5]: inactive | outcome [6]: inactive | outcome [7]: inactive | outcome [8]: inactive | outcome [9]: inactive | outcome [12]: inactive | outcome [13]: inactive | AC50 [10]: 6.71 µM (active) | outcome [11]: inactive | AC50 [14]: 8.35 µM (active) | AC50 [17]: 7.26 µM (active) | AC50 [18]: 5 µM (active) | AC50 [19]: 7.65 µM (active) | AC50 [20]: 7.69 µM (active)

C1=CC2C3C=CC(C3)C2C1 (centres undefined)
outcome [1]: inactive | outcome [2]: inactive | outcome [3]: inactive | outcome [16]: inactive | outcome [6]: inactive | outcome [7]: inactive | outcome [9]: inactive | outcome [12]: inactive | outcome [13]: inactive | outcome [10]: inactive | outcome [11]: inactive | outcome [14]: inactive | outcome [17]: inactive | outcome [18]: inactive | outcome [19]: inactive | outcome [20]: inactive

O=C(CC(=O)c1ccccc1)c1ccccc1
outcome [1]: inactive | outcome [2]: inactive | outcome [3]: inactive | outcome [16]: inactive | outcome [5]: inactive | outcome [6]: inactive | AC50 [7]: 100 µM (active) | AC50 [8]: 176 µM (active) | AC50 [9]: 100 µM (active) | AC50 [12]: 100 µM (active) | AC50 [10]: 3.43 µM (active) | AC50 [11]: 59 µM (active) | outcome [14]: inactive
